Test results as given in PubChem BioAssay (NCI).
The panel holds about 83,000 compounds, 20% with a hit somewhere; the sample as a whole holds those more often.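 Step 1: grow cells in 96-well plates. Step 2: add test compound at a single concentration. Step 3: incubate 48 h. Step 4: record percent growth.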 Activity calls are given as the source filed them. Rule for the calls: active = growth percent below 10; inactive = the rest.

Tests used:
Test in all cases: NCI-60 one-dose screen, 48 h (100 = growth as untreated, 0 = no growth, -100 = all killed)
SK-MEL-2 melanoma = conditions: 10 µM
EKVX NSCLC = conditions: 10 µM
SN12C renal = conditions: 10 µM
UO-31 renal = conditions: 10 µM
TK-10 renal = conditions: 10 µM unless noted
ACHN renal = conditions: 10 µM
CAKI-1 renal = conditions: 10 µM
A498 renal = conditions: 10 µM
CCRF-CEM leukemia = conditions: 10 µM
MOLT-4 leukemia = conditions: 10 µM
SR leukemia = conditions: 10 µM
RPMI-8226 leukemia = conditions: 10 µM
OVCAR-8 ovarian = conditions: 10 µM
OVCAR-5 ovarian = conditions: 10 µM
OVCAR-4 ovarian = conditions: 10 µM
SK-OV-3 ovarian = conditions: 10 µM
IGROV1 ovarian = conditions: 10 µM
OVCAR-3 ovarian = conditions: 10 µM
HS 578T breast = conditions: 10 µM
NCI/ADR-RES ovarian = conditions: 10 µM

Measured: growth

O=C(O)C(O)c1ccccc1 (stereo not drawn)
inactive: SK-MEL-2 melanoma 104% | EKVX NSCLC 99.9% | SN12C renal 106% | UO-31 renal 84.5% | TK-10 renal 103% | ACHN renal 103% | CAKI-1 renal 96.8% | A498 renal 93.9% | CCRF-CEM leukemia 106% | MOLT-4 leukemia 102% | SR leukemia 94.7% | RPMI-8226 leukemia 113% | OVCAR-8 ovarian 105% | OVCAR-5 ovarian 103% | OVCAR-4 ovarian 98.6% | SK-OV-3 ovarian 109% | IGROV1 ovarian 107% | OVCAR-3 ovarian 112% | HS 578T breast 110% | NCI/ADR-RES ovarian 105%

O=[N+]([O-])c1ccc(CO)cc1
inactive: SK-MEL-2 melanoma 118% | EKVX NSCLC 101% | SN12C renal 106% | UO-31 renal 93.5% | TK-10 renal 99.8% | ACHN renal 111% | CAKI-1 renal 102% | A498 renal 110% | CCRF-CEM leukemia 105% | MOLT-4 leukemia 100% | SR leukemia 99.5% | RPMI-8226 leukemia 112% | OVCAR-8 ovarian 109% | OVCAR-5 ovarian 105% | SK-OV-3 ovarian 93.7% | IGROV1 ovarian 112% | OVCAR-3 ovarian 113% | NCI/ADR-RES ovarian 107%

Cc1ccc(Cl)cc1N1C(=O)CC(Sc2ccccc2N)C1=O (stereo not drawn)
inactive: SK-MEL-2 melanoma 107% | EKVX NSCLC 104% | SN12C renal 96.8% | UO-31 renal 105% | TK-10 renal 114% | ACHN renal 94.2% | CAKI-1 renal 97.2% | A498 renal 103% | CCRF-CEM leukemia 93.8% | MOLT-4 leukemia 74.7% | SR leukemia 101% | RPMI-8226 leukemia 91.3% | OVCAR-8 ovarian 87.8% | OVCAR-5 ovarian 105% | SK-OV-3 ovarian 102% | OVCAR-3 ovarian 106% | NCI/ADR-RES ovarian 101%

C=CCOC(=O)C(=O)OCC=C
inactive: SK-MEL-2 melanoma 97.1% | EKVX NSCLC 132% | SN12C renal 101% | UO-31 renal 108% | TK-10 renal 95.1% | ACHN renal 100% | CAKI-1 renal 136% | A498 renal 119% | CCRF-CEM leukemia 90.7% | MOLT-4 leukemia 104% | SR leukemia 82.1% | RPMI-8226 leukemia 103% | OVCAR-8 ovarian 101% | OVCAR-5 ovarian 97.5% | OVCAR-4 ovarian 110% | SK-OV-3 ovarian 105% | OVCAR-3 ovarian 118% | HS 578T breast 130% | NCI/ADR-RES ovarian 117%

CC(=O)OCC1OC(OC2=C(CC=C(C)C)C(=O)c3ccccc3C2=O)C(OC(C)=O)C(OC(C)=O)C1OC(C)=O (stereo not drawn)
active: CCRF-CEM leukemia -25.8% | MOLT-4 leukemia -26.7% | SR leukemia -42.9% | RPMI-8226 leukemia -13.1% | OVCAR-3 ovarian -33.1%
inactive: SK-MEL-2 melanoma 58.7% | EKVX NSCLC 15.6% | SN12C renal 52% | UO-31 renal 38.6% | TK-10 renal 87.4% | ACHN renal 12.8% | CAKI-1 renal 68.5% | A498 renal 22.6% | OVCAR-8 ovarian 53.6% | OVCAR-5 ovarian 89.7% | SK-OV-3 ovarian 84.4% | IGROV1 ovarian 68% | HS 578T breast 18% | NCI/ADR-RES ovarian 32.4%

O=S(=O)(O)C(Nc1ccccc1)c1ccccc1 (stereo not drawn)
inactive: SK-MEL-2 melanoma 82.2% | EKVX NSCLC 104% | SN12C renal 97.8% | UO-31 renal 92.7% | TK-10 renal 100% | ACHN renal 97.6% | CAKI-1 renal 93.8% | A498 renal 81.3% | CCRF-CEM leukemia 115% | MOLT-4 leukemia 106% | SR leukemia 98.9% | RPMI-8226 leukemia 100% | OVCAR-8 ovarian 104% | OVCAR-5 ovarian 92.4% | OVCAR-4 ovarian 102% | SK-OV-3 ovarian 97% | OVCAR-3 ovarian 107% | HS 578T breast 93.2% | NCI/ADR-RES ovarian 96.9%

O=C1N(C[P+](c2ccccc2)(c2ccccc2)c2ccccc2)CCCN1C[P+](c1ccccc1)(c1ccccc1)c1ccccc1
inactive: SK-MEL-2 melanoma 122% | EKVX NSCLC 97% | SN12C renal 97.3% | UO-31 renal 87.1% | TK-10 renal 106% | ACHN renal 97.1% | CAKI-1 renal 89.4% | A498 renal 85.5% | CCRF-CEM leukemia 107% | MOLT-4 leukemia 97.7% | SR leukemia 89% | RPMI-8226 leukemia 115% | OVCAR-8 ovarian 99.5% | OVCAR-5 ovarian 110% | OVCAR-4 ovarian 107% | IGROV1 ovarian 98% | OVCAR-3 ovarian 101% | HS 578T breast 99.8% | NCI/ADR-RES ovarian 111%

CCN(CC)CCCC(C)Nc1ccnc(/C=C/c2ccc(Cl)cc2)c1 (stereo not drawn)
inactive: EKVX NSCLC 50.5% | SN12C renal 61.1% | ACHN renal 35.2% | CAKI-1 renal 18.1% | A498 renal 22.2% | MOLT-4 leukemia 13.3% | OVCAR-8 ovarian 14.8% | OVCAR-5 ovarian 47.1% | OVCAR-4 ovarian 15.4% | SK-OV-3 ovarian 72.8% | IGROV1 ovarian 41.2% | OVCAR-3 ovarian 26.5% | HS 578T breast 47.1% | NCI/ADR-RES ovarian 56.1%
active: SK-MEL-2 melanoma -69.4% | UO-31 renal -48.5% | TK-10 renal -38.8% | CCRF-CEM leukemia 6.37% | SR leukemia -19% | RPMI-8226 leukemia -26.3%

CN(C)c1nc2c([nH]1)c(=O)n(C)c(=O)n2C
inactive: SK-MEL-2 melanoma 98.7% | EKVX NSCLC 104% | SN12C renal 105% | UO-31 renal 99.1% | TK-10 renal 107% | ACHN renal 102% | CAKI-1 renal 102% | A498 renal 89.6% | CCRF-CEM leukemia 92.5% | MOLT-4 leukemia 99.6% | SR leukemia 102% | RPMI-8226 leukemia 91.7% | OVCAR-8 ovarian 96.9% | OVCAR-5 ovarian 104% | IGROV1 ovarian 101% | HS 578T breast 93.2% | NCI/ADR-RES ovarian 106%
